HT1080 IDH1KD tx: qHTS for induction of synthetic lethality in tumor cells producing 2HG: qHTS for the HT-1080-IDH1KD cell line; HT-1080 IDH1 knockdown viability, ATP luminescence, 48 h; 360,000 compounds, 2% hits; Potency, µM (series often up to 46.1 µM), for inactives: at the top dose activity, negative = toxicity, actives largely listed as cytotoxic; AID 686971, 2013;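 further: potency means the concentration at half of the fitted maximal effect; 0% = DMSO wells and -100% = cell-free medium wells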
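CellTiter-Glo luminescence after 48 h compound exposure at 37 degrees C of IDH1-knockdown HT-1080 cells in 5% FBS RPMI. %Activity scaled between DMSO wells and cell-free media wells, with curves fitted and assigned curve classes.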
IL-1B inflam inh: qHTS for Inhibitors of Inflammasome Signaling: IL-1-beta AlphaLISA Primary Screen; THP-1 LPS/ATP IL-1B secretion, AlphaLISA, 16 h; hits give low values; activity change, % at 57.5 µM; 360,000 compounds, 4.7% hits; AID 743279, 2014; in the data active means activity change below about -50%; inconclusive means mostly about -30% to -49%
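THP-1 cells pretreated 1 hr with compounds (up to 57.5 uM final), then stimulated with LPS (250 ng/mL final) plus ATP (1.25 mM final); secreted IL-1B measured by AlphaLISA after 16 hr, decreased signal indicating inhibition.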
uPA surface inh: qHTS for Inhibitors of Cell Surface uPA Generation. cell surface uPA generation assay, qHTS. Potency, µM (titrated, usually from 38.3 µM), without a hit: at the highest dose activity change, negative = inhibition, most hits filed as inhibitors. 330,000 compounds, 0.31% hits. AID 540303, 2011; active means well fitted inhibition curve with a large enough effect; inconclusive means small, poorly fitted or top-dose-only effect; inactive means no such curve, though single readings can be large or run the other way; tested in mouse RAW 264.7 cells; further: potency means the concentration at half of the fitted maximal effect; nearly all actives have a fitted effect of over 55% in size
DT40 TDP1 CPT: qHTS for Inhibitors of human tyrosyl-DNA phosphodiesterase 1 (TDP1): qHTS in cells in presence of CPT | chicken DT40 Tdp1-/-;hTDP1 cells + 20 nM CPT, ATP luminescence, 48 h | Potency, µM (top dose mostly 46.2 µM), without a hit: top-dose activity change, negative = growth inhibition, actives largely listed as inhibitors | 420,000 compounds, 12% hits | AID 686979, 2013; further: potency means the concentration at half of the fitted maximal effect; nearly all actives have a fitted effect of over 55% in size
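Chicken DT40 Tdp1-/- cells stably complemented with human TDP1 were seeded at 400 cells/well in medium containing 20 nM camptothecin, exposed to pin-transferred compounds, and grown at 37 °C for at least 48 hr. Viability was read as ATP luminescence.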
HT1080NT lethal: qHTS for induction of synthetic lethality in tumor cells producing 2HG: qHTS for the HT-1080-NT fibrosarcoma cell line; HT-1080-NT fibrosarcoma viability, CellTiter-Glo ATP luminescence, 48 h; Potency, µM (titrated, usually from 46.1 µM), for the others: at the highest dose activity, negative = less viability, most hits filed as cytotoxic; 360,000 compounds, 1.6% hits; AID 686970, 2013;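 further: NT is the 2HG producing partner of a matched IDH1 knockdown line; potency means the concentration at half of the fitted maximal effect; 0% = DMSO-treated cells and -100% = media-only wells without cells; nearly all actives have a fitted effect of over 55% in size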
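Toxicity toward the 2HG-producing NT line was scored as %Activity, normalised to DMSO and no-cell wells, from CellTiter-Glo luminescence after 48 hours' treatment.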
TDP1 cell noCPT: qHTS for Inhibitors of human tyrosyl-DNA phosphodiesterase 1 (TDP1): qHTS in cells in absence of CPT; DT40 Tdp1-/- hTDP1 cells, no CPT, ATP luminescence, 48 h; Potency, µM (top dose mostly 46.2 µM), without a hit: top-dose activity change, negative = growth inhibition, usual class: inhibitors; 420,000 compounds, 15% hits; AID 686978, 2013; further: potency means the concentration at half of the fitted maximal effect; nearly all actives have a fitted effect of over 55% in size
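Stably hTDP1-transfected Tdp1-null chicken DT40 cells were treated with library compounds minus camptothecin and grown for at least 48 hr at 37 °C, after which cellular ATP was quantified by luminescence.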
* hit, by the source's call; ? = inconclusive; / = no result shown. Rows were chosen to be rich in hits. Some 19% of all compounds tested hit in one or more screens of this group. Unless noted, the call rests on the fitted dose curve; in most records, active means well fitted curve in the direction sought with a large enough effect; inconclusive means small, poorly fitted or top-dose-only effect, or another doubt; inactive means no such curve, though single readings can be large; an effect the other way counts as inactive or inconclusive. Unless noted, on the % scale 0 is the no-effect control and ±100 the full control effect.

SMILES	HT1080 IDH1KD tx	IL-1B inflam inh	uPA surface inh	DT40 TDP1 CPT	HT1080NT lethal	TDP1 cell noCPT
NCc1csc(Nc2cc(Oc3ccccc3)ncn2)n1	23.5%	12.1	/	?	-3.1%	?
CCC(=O)N1CCN(c2nc(-c3ccc(Cl)cc3)cs2)CC1	?	-2.2	-2.7%	23.1µM*	-4.0%	23.1µM*
Cc1oc(-c2cc(F)ccc2F)nc1CN1CCN(c2cnccn2)CC1	11.0%	4.9	-2.5%	-11.7%	8.2%	-26.1%
CCNC(=O)COc1ccc(/C=C2\COc3ccccc3C2=O)cc1OC	25.9µM*	-102.2*	-0.9%	14.6µM*	?	13µM*
CC(=O)N1CCOc2ccc(S(=O)(=O)NC(C)c3ccccc3)cc21 (centres undefined)	0.3%	52.6	-2.3%	-6.1%	19.1%	-2.2%
Cn1c(N)c(C(=O)COC(=O)C2(c3ccc(F)cc3)CCCC2)c(=O)n(C)c1=O	-16.9%	-10.5	-6.7%	?	-23.4%	18.4µM*
COc1ccccc1NC(=O)C1=C(C)Nc2nc(SCc3ccccc3)nn2C1c1cccnc1 (centres undefined)	/	/	/	20.6µM*	/	?
CCOC(=O)C(=CNNc1c(C)csc1C(=O)OC)C(=O)OCC	-2.1%	54.0	-5.5%	?	-1.1%	14.6µM*
CCCCNC(=O)CCc1nc2cccnc2n1Cc1ccccc1	0.8%	-0.9	-0.1%	-3.1%	10.0%	12.6%
COC1=C(OC)C(=O)c2ccccc2C1=O	?	/	/	7.94µM*	?	8.91µM*
O=C(Cc1cccc(NC(=O)C2CCN(C(=O)C3CCC3)CC2)c1)Nc1cccc(C(=O)N2CCOCC2)c1	12.3%	-8.0	8.1%	-7.3%	21.7%	-3.7%
O=[N+]([O-])c1ccc(/C=N/N=C/c2ccc([N+](=O)[O-])o2)o1	2.91µM*	-101.2*	/	0.291µM*	4.61µM*	0.731µM*
CCCCc1nc(NCCNC(=O)c2ccco2)c(C#N)c2c1CSC(C)(C)C2	-2.8%	-5.0	-3.3%	29.1µM*	-2.0%	23.1µM*
Cn1ccsc1=NC(=O)c1ccc(S(C)(=O)=O)c([N+](=O)[O-])c1	?	-110.0*	?	4.61µM*	-15.8%	4.61µM*
Cc1ccccc1-c1csc(C(O)c2ccc(F)c(F)c2)n1 (centres undefined)	-14.5%	-26.5	/	?	?	?
Cc1ccc2nc(-c3ccccc3)cc(C(=O)NCC3CCCO3)c2c1 (centres undefined)	-0.8%	/	-10.1%	-24.0%	2.1%	?
Cc1cc(C(C)(C)C)cc(S(=O)(=O)Nc2cccc(C(=O)O)c2)c1C	-0.4%	44.5	-1.4%	-3.1%	12.5%	-9.6%
c1ccc(Nc2c3c(nc4ccccc24)CCC3)cc1	?	-12.6	-3.6%	5.17µM*	-7.9%	14.6µM*
CCCN(C(=O)c1cc2ccc3cccnc3c2[nH]1)c1ccc(F)cc1	/	/	/	-13.9%	/	-25.2%
c1ccc(Nc2c(-c3ccco3)nc3ccccn23)cc1	2.9%	?	-0.1%	?	6.5%	23.1µM*
OCC[N+]1(CCc2ccccc2)CCOCC1	/	/	/	-13.1%	/	-7.6%
CCCCCc1ccc(OCCCC[n+]2cccc(C)c2)c(CCCCC)c1	4.11µM*	-95.8*	-11.4%	2.31µM*	4.11µM*	1.16µM*
NS(=O)(=O)c1cccc(NC(=S)NC(=O)C23CC4CC(CC(C4)C2)C3)c1	11.1%	-86.5*	-1.0%	?	8.7%	20.6µM*
COc1cc(CN2CC(=O)N(c3cc(Cl)ccc3C)C2=S)cc(OC)c1OC	-3.4%	8.9	-9.7%	20.6µM*	-26.6%	20.6µM*
CC1CC(C)CN(C(=O)C(C)N2CCN(S(=O)(=O)c3ccc(Br)s3)CC2)C1 (centres undefined)	2.0%	-58.9*	0.0%	?	3.1%	?
SMILES	HT1080 IDH1KD tx	IL-1B inflam inh	uPA surface inh	DT40 TDP1 CPT	HT1080NT lethal	TDP1 cell noCPT
COC(=O)c1ccc2c(=O)n(CCCCCC(=O)NCc3ccccc3)c(=O)[nH]c2c1	2.1%	35.7	-4.9%	-18.2%	3.8%	-17.9%
CCOC(=O)c1c(C)oc2ncnc(N3CCN(c4cccc(Cl)c4)CC3)c12	/	/	/	?	/	16.4µM*
C/C(=N/NC(=O)c1cccs1)c1c(C)[nH]n(-c2nc3ccccc3s2)c1=O	2.59µM*	-1.6	1.58µM*	3.66µM*	2.31µM*	2.31µM*
Cc1ncoc1C(=O)N1CCCC(C(=O)c2ccc(-c3ccccc3)cc2)C1 (centres undefined)	-16.6%	0.0	3.2%	18.4µM*	-1.4%	23.1µM*
CCNC(=O)CC1C(=O)N(c2ccc(C)cc2)C(=O)N1Cc1ccc(C)cc1 (centres undefined)	/	/	/	-5.8%	/	2.9%
Cc1nc2sccn2c(=O)c1S(=O)(=O)N1CCN(c2ccccc2)CC1	11.6%	6.3	5.0%	-8.6%	14.4%	-12.8%
Cc1ccc(C(=O)N/N=C\c2ccc(-c3ccc([N+](=O)[O-])cc3)o2)cn1	0.4%	-13.7	-0.5%	-0.5%	-5.2%	?
N=c1oc2ccccc2cc1C(=O)Nc1ccccc1	7.4%	6.3	-2.3%	-9.1%	3.0%	-28.9%
S=C(NCCN1CCOCC1)Nc1ccc(-c2nc3ccccc3[nH]2)cc1	0.3%	0.0	10µM*	-7.7%	-1.4%	?
O=C(C1CCCN(Cc2ccc(Cl)cc2)C1)N1CCCCC1 (centres undefined)	-2.6%	16.1	0.3%	-29.6%	-0.3%	11.0%
